The values below come from PubChem BioAssay.

Calls of active or inactive are those of the source.

A short description of test [1]: optical density shifts of acrAB sulA E. coli – strain DRC41, OD650, 48 h, E. coli filamentation inducer project, primary screen (AID 1152).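 Note: E. coli MC1000 strain DRC41 lacking acrAB efflux pump and sulA.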 To be noted: higher = more signal, called active from +8 up or from −8 down.
The nature of test [2]: probe aLefty1 binding on compound microarray – biochemical, small-molecule microarray, 635/667 nm fluorescence, primary screen (AID 1153).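 Note: score merges spot fluorescence with signal-to-noise ratio from the scanned slide images.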 Particulars: higher = more signal.
Test [3] is described as follows: plasmodial surface anion channel blockers, osmotic lysis – cell-based, P. falciparum Indochina, OD700, 1 h, primary screen (AID 1154). To be noted: P. falciparum Indochina infected RBC osmotic lysis, higher = more signal, called active from +8 up or from −8 down.
Test [4] can be described thus: plasmodial surface anion channel blockers, osmotic lysis – cell-based, P. falciparum Indochina, OD700, 2 h, primary screen (AID 1155).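 Note: lysis reports solute entry through the parasite surface anion channel PSAC.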 To be noted: P. falciparum Indochina infected erythrocytes, higher = more signal, called active from +8 up or from −8 down.
Test [5] can be described thus: changes in parasitized red cell lysis, either direction – P. falciparum Indochina, OD700, 3 h, PSAC antagonist project, primary screen (AID 1156). Particulars: P. falciparum-infected erythrocytes, osmotic lysis, higher = more signal, called active from +8 up or from −8 down.
Test [6] is described as follows: plasmodial surface anion channel blockers, osmotic lysis – cell-based, P. falciparum Indochina, OD700, 18 h, primary screen (AID 1157). Particulars: P. falciparum Indochina infected erythrocytes, osmotic lysis OD700, 18 h; higher = more signal, called active from +8 up or from −8 down.
The nature of test [7]: S6 kinase pathway phospho-S6 level changes – cell-based, A549, cytoblot, luminescence, serum-stimulated, primary screen (AID 1158).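 Note: serum-stimulated A549 lung adenocarcinoma cells; signal is phosphorylated S6 detected by cytoblot immunostaining with HRP secondary.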 To be noted: 5 h, higher = more signal.
The target in test [8] is NADPH oxidase 2 (Homo sapiens) (UniProt P04839). Put plainly: compounds shifting NOX2 Amplex Red fluorescence – cell-based, HEK293-NOX2, PMA-stimulated, NOX inhibitor project, primary screen (AID 1159). Note: test concentration not given here. To be noted: 45 min, higher = more signal, called active from +8 up or from −8 down.
Chain of NADPH oxidase 2 (Homo sapiens) (P04839 whole entry, looked up): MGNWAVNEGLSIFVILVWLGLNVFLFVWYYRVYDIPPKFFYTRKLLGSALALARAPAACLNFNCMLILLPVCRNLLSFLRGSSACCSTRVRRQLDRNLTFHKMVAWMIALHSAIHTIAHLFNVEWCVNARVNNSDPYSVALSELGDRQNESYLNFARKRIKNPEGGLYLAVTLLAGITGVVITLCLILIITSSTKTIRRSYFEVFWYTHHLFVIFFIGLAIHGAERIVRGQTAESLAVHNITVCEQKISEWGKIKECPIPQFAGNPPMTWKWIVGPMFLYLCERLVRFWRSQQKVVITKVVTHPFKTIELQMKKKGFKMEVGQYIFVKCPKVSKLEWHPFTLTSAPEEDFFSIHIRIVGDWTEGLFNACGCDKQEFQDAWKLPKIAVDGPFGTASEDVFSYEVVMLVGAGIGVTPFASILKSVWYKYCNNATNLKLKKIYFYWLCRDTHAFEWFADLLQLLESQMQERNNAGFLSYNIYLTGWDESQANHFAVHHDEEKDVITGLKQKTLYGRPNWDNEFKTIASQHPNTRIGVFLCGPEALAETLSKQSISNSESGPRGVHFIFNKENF
The target of test [9] is NADPH oxidase 4 (Homo sapiens) (UniProt Q9NPH5). The test can be described thus: compounds shifting NOX4 Amplex Red fluorescence – cell-based, HEK293-NOX4, tetracycline-induced, NOX inhibitor project, primary screen (AID 1160). Particulars: HEK293-NOX4, Amplex Red H2O2 fluorescence, 45 min; higher = more signal, called active from +8 up or from −8 down.
Chain of NADPH oxidase 4 (Homo sapiens) (Q9NPH5 whole entry, looked up): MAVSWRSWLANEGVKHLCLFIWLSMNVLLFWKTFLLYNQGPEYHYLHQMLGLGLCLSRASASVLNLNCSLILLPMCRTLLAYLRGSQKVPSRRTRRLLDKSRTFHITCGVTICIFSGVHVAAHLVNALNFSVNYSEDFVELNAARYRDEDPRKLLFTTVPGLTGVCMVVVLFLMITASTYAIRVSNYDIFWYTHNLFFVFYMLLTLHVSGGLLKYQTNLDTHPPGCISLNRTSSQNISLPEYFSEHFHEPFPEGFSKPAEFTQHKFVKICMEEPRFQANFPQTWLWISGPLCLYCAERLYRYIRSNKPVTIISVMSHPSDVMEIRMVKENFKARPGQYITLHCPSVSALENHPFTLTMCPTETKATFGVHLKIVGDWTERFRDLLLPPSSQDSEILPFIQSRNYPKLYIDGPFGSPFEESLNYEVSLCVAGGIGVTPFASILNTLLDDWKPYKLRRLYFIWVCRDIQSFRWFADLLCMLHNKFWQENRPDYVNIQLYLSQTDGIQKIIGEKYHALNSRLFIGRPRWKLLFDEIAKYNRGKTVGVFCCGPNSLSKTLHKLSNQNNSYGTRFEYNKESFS
Test [10] concerns the target NADPH oxidase 5 (Homo sapiens) (UniProt Q96PH1). The test can be described thus: compounds shifting NOX5 Amplex Red fluorescence – cell-based, HEK293-NOX5, NOX inhibitor project, primary screen (AID 1161). To be noted: HEK293-NOX5, ionomycin, 45 min, higher = more signal.

Chain of NADPH oxidase 5 (Homo sapiens) (Q96PH1 whole entry, looked up): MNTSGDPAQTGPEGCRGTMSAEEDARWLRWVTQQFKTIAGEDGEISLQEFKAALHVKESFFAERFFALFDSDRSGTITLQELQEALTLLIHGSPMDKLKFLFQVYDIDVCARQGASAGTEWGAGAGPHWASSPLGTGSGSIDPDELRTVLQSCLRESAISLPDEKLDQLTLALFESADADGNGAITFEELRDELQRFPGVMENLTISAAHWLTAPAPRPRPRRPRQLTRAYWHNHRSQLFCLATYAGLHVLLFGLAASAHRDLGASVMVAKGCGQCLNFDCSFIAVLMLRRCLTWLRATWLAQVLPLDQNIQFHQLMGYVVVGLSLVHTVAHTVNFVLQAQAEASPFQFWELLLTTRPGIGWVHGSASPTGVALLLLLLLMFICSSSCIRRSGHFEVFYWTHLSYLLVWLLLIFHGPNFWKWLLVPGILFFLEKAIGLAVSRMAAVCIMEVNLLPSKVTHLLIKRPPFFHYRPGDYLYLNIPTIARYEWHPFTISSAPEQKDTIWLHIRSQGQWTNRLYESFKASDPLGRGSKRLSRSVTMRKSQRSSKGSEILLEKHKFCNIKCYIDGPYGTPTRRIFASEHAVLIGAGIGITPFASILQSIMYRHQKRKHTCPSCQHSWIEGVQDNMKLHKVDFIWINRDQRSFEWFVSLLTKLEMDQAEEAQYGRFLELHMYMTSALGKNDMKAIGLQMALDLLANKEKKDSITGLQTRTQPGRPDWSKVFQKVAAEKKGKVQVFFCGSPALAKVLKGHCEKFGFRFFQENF

Regarding `C=CC[C@H](O)c1ccc(O)c2ccccc12`, the z-score in [1] is 0.675 (inactive); in test [3], 1.28 (inactive); in [4], 0.439 (inactive); in test [5], 0.168 (inactive); in [6] it was 0.45 (inactive); in test [7], -0.323. Moreover, the z-score was -5.36 (inactive) in [8], -1.98 (inactive) in test [9] and 1.42 in test [10]. Moreover, the composite z-score in test [2] is -0.0163.

As for `C=CCC(OC(C)=O)[C@@H]1[C@@H](N(Cc2ccc(-c3ccccc3)cc2)C(=O)Cc2ccc(OC)cc2)c2cc(OCCCO)ccc2N1C(=O)c1ccc2ccccc2c1` (stereo not given in full), the z-score in test [1] was -0.894 (inactive); in test [3] it was 1.23 (inactive); in test [4] it was 0.384 (inactive); in test [5], -0.247 (inactive); in test [6], 0.41 (inactive); in test [7] it was -0.111. For the same molecule, the values for the z-score in test [8], in test [9] and in test [10] were -0.48 (inactive), 0.832 (inactive) and 0.808, respectively. In test [2], this molecule gave a composite z-score of -0.529.

On to `CCCN1C(=O)[C@@]2(c3ccc([N+](=O)[O-])cc3)CC(=O)N(C3CCCCC3)[C@@H]2c2ccc(CO)cc21`, for which the z-score was -1.45 (inactive) in test [1]; -0.0987 (inactive) in test [3]; 0.636 (inactive) in [4]; -0.203 (inactive) in [5]; 0.0577 (inactive) in test [6]; -0.504 in test [7]. For the same molecule, the z-score was -0.955 (inactive) in test [8], -0.281 (inactive) in test [9] and -0.19 in test [10]. Besides, the composite z-score in test [2] is -0.5.

Regarding `COc1ccc(CCNC(=O)[C@@]2(c3ccc([N+](=O)[O-])cc3)CC(=O)N(C3CCCCC3)[C@@H]2c2ccc(CO)cc2I)cc1`, the z-score is 0.423 (inactive) in test [1]; 11.9 (active) in [3]; 1.78 (inactive) in test [4]; 3.17 (inactive) in [5]; 1.04 (inactive) in [6]; -0.189 in test [7]. In addition, the figures for the z-score in test [8], in test [9] and in test [10] were 1.3 (inactive), -1.04 (inactive) and 2.21, respectively. The molecule further had a composite z-score in test [2] of 0.0341.

On to `O=C1OC[C@@H](c2ccccc2)n2cc(/C=C/c3ccccc3)cc21`, for which the z-score in test [1] is 0.989 (inactive); in [3], 16.3 (active); in [4] it was 0.408 (inactive); in test [5], 2.6 (inactive); in test [6] it was -1.8 (inactive); in test [7], 0.693. The z-score is 0.0419 (inactive) in [8], 0.618 (inactive) in test [9] and -0.408 in test [10]. Also, the composite z-score in test [2] was -0.0868.

Take `CN(C)CCCCNC(=O)[C@H]1C[C@H]2C(=O)N[C@@H](CCCCN(C)C)C(=O)N2[C@H]1c1ccc(O)cc1`: the z-score is 2.41 (inactive) in [1]; -0.418 (inactive) in test [3]; -0.546 (inactive) in test [4]; 0.589 (inactive) in test [5]; -1.34 (inactive) in test [6]; 0.859 in test [7]. The values for the z-score in test [8], in [9] and in [10] were 0.109 (inactive), 0.504 (inactive) and 0.875, respectively. In test [2], the composite z-score was -0.299.

In the case of `CC(C)(C)OC(=O)CC[C@@]1(C(=O)N2CCOCC2)N=C(c2ccc(OCCCO)cc2)O[C@@H]1c1ccccc1CN=[N+]=[N-]`, the z-score in test [1] was 0.409 (inactive); in test [3] it was 27 (active); in test [4], 14.9 (active); in test [5], -0.762 (inactive); in test [6] it was 1.11 (inactive); in test [7] it was -0.449. The z-score is 0.825 (inactive) in test [8], 2.1 (inactive) in [9] and 2.05 in [10]. Moreover, the composite z-score in test [2] came to 0.85.

`CC1CC/C=C\[C@H]2OC34C=CCN(C(C)C)C(=O)[C@H]3N(C(C)CO)C(=O)[C@@H]4C2C(=O)O1` (stereo not given in full): the z-score in test [1] was 1.9 (inactive); in test [3] it was 1.07 (inactive); in test [4], 0.217 (inactive); in [5], 1.06 (inactive); in [6], 0.184 (inactive); in [7], 1.65. In addition, the z-score in test [8] is 0.273 (inactive); in test [9] it was -0.381 (inactive); in [10] it was 1.45. In [2], the composite z-score came to 0.0043.

`CC(C)N1CC=CC23O[C@@H]4/C=C\CCCOC(=O)C4[C@H]2C(=O)N(C(C)CO)[C@@H]3C1=O` (stereo not given in full): the z-score in test [1] is 2.12 (inactive); in test [3] it was 1.2 (inactive); in test [4], 0.0831 (inactive); in test [5], 1.07 (inactive); in test [6] it was 0.429 (inactive); in test [7] it was 0.979. Besides, the z-score in [8] was 0.667 (inactive); in [9] it was 0.142 (inactive); in [10], 0.883. In [2], this molecule displayed a composite z-score of -0.195.

As for `CC(C)C[C@@H]1NC(=O)[C@H]2C[C@@H](C(=O)O)[C@@H](c3cccc(OCCO)c3)N2C1=O`, the z-score is 0.441 (inactive) in test [1]; 6.12 (inactive) in test [3]; 1.34 (inactive) in test [4]; -2.36 (inactive) in test [5]; 0.595 (inactive) in test [6]; 0.793 in test [7]. Further, the z-score in test [8] is -0.911 (inactive); in [9] it was -0.69 (inactive); in test [10], -0.0644. For the same molecule, the composite z-score in test [2] is 0.0794.

On to `C=CC[C@H](OC(=O)Nc1ccc(SC)cc1)c1ccc(O)c(F)c1`, for which the z-score is -0.705 (inactive) in [1]; 23.6 (active) in test [3]; 4.93 (inactive) in [4]; 1.45 (inactive) in test [5]; 0.966 (inactive) in [6]; 0.49 in [7]. Further, the z-score in test [8] was -5.66 (inactive); in [9], -2.66 (inactive); in [10], -3.08. For the same molecule, the composite z-score in [2] was 0.0226.

`O=C(NCC(F)(F)F)[C@@H]1c2ccccc2C(=O)N(Cc2cc(C(F)(F)F)cc(C(F)(F)F)c2)[C@H]1c1ccc(CO)cc1`: the z-score was 0.648 (inactive) in [1]; 2.54 (inactive) in test [3]; 0.0323 (inactive) in test [4]; 0.473 (inactive) in [5]; 0.257 (inactive) in [6]; 0.751 in test [7]. Moreover, the results for the z-score in test [8], in test [9] and in [10] were 0.16 (inactive), 0.746 (inactive) and 1.11, respectively. For the same molecule, in [2], the composite z-score was 0.114.
